Shiga toxin inh: A qHTS for Small Molecule Inhibitors of Shiga Toxin; 290,000 tested, 9.2% active; inhibition, % at 38.7 µM; Vero cells, Shiga toxin protein synthesis inhibition reporter; in the data active = inhibition mostly above about 28%, no sharp cut-off; inactive = mostly below about 43%
LASV entry inh: qHTS for Inhibitors of binding or entry into cells for Lassa Virus. Lassa virus pseudotype entry inhibition, cell reporter. 300,000 tested, 1.2% active. Potency, µM (titrated, usually from 37.9 µM), actives largely listed as inhibitors; calls by dose curve; tested in HEK293 cells; note: nearly all actives have a fitted effect of over 50% in size
VACV mCherry inh: qHTS for Stage-Specific Inhibitors of Vaccinia Orthopoxvirus: mCherry Reporter Primary qHTS | Vaccinia virus mCherry reporter infection, fluorescence | Potency, µM (top dose mostly 36.5 µM), hits mostly inhibitors | 310,000 tested, 0.63% active; calls by dose curve; tested in A549 cells; note: nearly all actives have a fitted effect of over 35% in size
MARV entry inh: qHTS for inhibitors of binding or entry into cells for Marburg Virus. Marburg virus pseudotyped entry inhibition, cell reporter. 300,000 tested, 1.8% active. Potency, µM (doses to about 37.8 µM), actives largely listed as inhibitors; calls by dose curve; tested in HEK293 cells
Cycloheximide cs: Cycloheximide Counterscreen for Small Molecule Inhibitors of Shiga Toxin | cell reporter, cycloheximide protein synthesis inhibition counterscreen | max response, % | 300,000 tested, 12% active; in the data active = max response mostly above about 13%, no sharp cut-off; inactive = mostly below about 14%; note: read at 38.3 µM for the half of the compounds with a filed dose
Vaccinia Venus: qHTS for Stage-Specific Inhibitors of Vaccinia Orthopoxvirus: Venus Reporter Primary qHTS | Vaccinia virus Venus reporter expression, fluorescence | Potency, µM (top dose mostly 36.5 µM), usual class: inhibitors | 330,000 tested, 0.46% active | AID 720580, 2013; calls by dose curve; tested in A549 cells; note: nearly all actives have a fitted effect of over 30% in size
A number is an active result; n = inactive; u = inconclusive; x = not tested or not shown; [ ] = another dose, or the depositor's remark. This is one part of a sample in which hits are shown more often than they occur.

SMILES | Shiga toxin inh | LASV entry inh | VACV mCherry inh | MARV entry inh | Cycloheximide cs | Vaccinia Venus
COc1ccc(/C=C/C(=O)c2c(C)cc(C)[nH]c2=O)c2ccccc12 | n | u | 8.9µM | u | n | u
O=C(CSc1ccccc1Cl)c1ccco1 | n | u | x | n | 26 | n
COCCNC(=O)CN(C(=O)CCC(=O)Nc1ccccn1)c1cc(C)ccc1C | n | x | x | x | n | x
COc1ccc(/C=C/C(=O)NCCCN2CCCC2)cc1 | n | x | x | x | n | x
CSC1=NC(=O)/C(=C/c2ccc(SC)cc2)S1 | n | u | n | n | 31 | n
COc1ccc(N2C(=O)C3CCCN3C2c2ccc(C)o2)cc1 (stereo unspecified) | n | x | x | x | n | x
O=C1CCCC/C1=N\Nc1ccc(C2CCCCC2)cc1 | 64.5 | x | x | x | 38.7 | x
O=C(CSc1ccc(Cl)cc1)NC1CCCC1 | 72.5 | n | x | n | 35.4 | x
CCOC(=O)COc1ccc2c(=O)cc(-c3ccccc3)oc2c1 | n | x | x | x | n | x
Cn1c(SCC(=O)Nc2ccccc2F)nnc1-c1cccs1 | 43 | x | n | n | n | n
COc1ccc(C(=O)Nc2ccccc2C(=O)Nc2ccc(C(=O)O)cc2)cc1 | n | n | n | n | 11 | n
CC(=O)c1cnc(N2CCCCC2)nc1C | n | n | x | n | n | x
COC(=O)c1cnn(-c2nc(OC)cc(OC)n2)c1C | n | n | n | n | n | n
Cc1nc2c(-c3ccc(F)cc3)c(C)nn2c(N2CCOCC2)c1C | n | n | n | u | n | n
CCOC(=O)c1csc(NC(=O)CN2CCCCC2)n1 | n | n | n | n | n | n
CCN(CC)S(=O)(=O)c1cccc(C(=O)Nc2nc3cc4c(cc3s2)OCCO4)c1 | n | u | u | 18.3µM | n | u
CC(=O)N1CCc2c(sc(NC(=O)c3ccc4c(c3)OCCO4)c2C#N)C1 | n | x | u | x | 12.5 | n
CCNC(=S)Nc1cccc(S(=O)(=O)Nc2ccccc2OC)c1 | n | n | n | n | n | n
CC1CCCN(S(=O)(=O)c2ccc3c(c2)OCCO3)C1 (stereo unspecified) | x | x | n | x | x | n
COc1cc(/C=C/c2nnc3c4ccccc4ncn23)cc(OC)c1OC | n | u | n | u | 14 | n
CN(C)c1ccc(CC2C(=O)Nc3ccccc32)cc1 (stereo unspecified) | 50 | n | n[7.34 µM] | n | 22 | n[7.34 µM]
C(=NOCc1ccccc1)c1cccnc1 | x | n | n | u | x | n
Cc1ccc(NC(=O)c2ccc(NCCN)c([N+](=O)[O-])c2)cc1Cl | n | n | n | u | n | n
Cn1c(O)c(C=NC2CCCCCC2)c(=O)[nH]c1=S | n | x | x | x | n | x
C=CCn1c(C)cc(C2=NNC(=Nc3ccc(C)cc3)SC2)c1C | n | n | n | u | n | n
SMILES | Shiga toxin inh | LASV entry inh | VACV mCherry inh | MARV entry inh | Cycloheximide cs | Vaccinia Venus
CCN(CC)CCN1C(=O)C(=O)/C(=C(/O)c2cnn(-c3ccccc3)c2C)C1c1ccc(C)o1 (stereo unspecified) | 87 | u | x | n | 47 | x
CCOc1ccc(C(=O)NC2=NCCS2)cc1 | 83 | x | x | x | 27 | x
COc1cc(C(=O)Nc2nc3ccc(C)cc3s2)ccc1OCc1c(C)noc1C | 76.1 | n | n | n | 61.5 | n
CC(C)(C)c1ccc(C(=O)Nc2cccc(C(=O)N3CCOCC3)c2)cc1 | 57 | x | x | x | 45 | x
Cc1nn2c(=O)cc(COC(=O)Cc3ccccc3)nc2s1 | x | n | n | x | x | n
CCn1ccnc1CN(C)C(=O)c1cc(COc2c(F)cccc2F)on1 | n | x | n | x | n | n
O=C(COc1ccc2c(c1)CCC2)NCc1cccc(Cl)c1 | n | u | n | u | n | n
NC(=O)c1ccc(NC(=O)CNCc2ccccc2Cl)cc1 | 49.2 | x | n | n | 13.5 | n
C#CCNC(=O)/C=C/c1ccc(OC)cc1 | 59.1 | n | n | n | 40.3 | n
COc1nc2ccccc2c(=O)n1-c1ccc(Cl)cc1 | n | u | n | n | n | n
O=C(N/N=C/c1cc2ccccc2nc1Cl)c1ccncc1 | n | n | n | n | n | n
CCCS(=O)(=O)N1CCC(C(=O)NCc2ccccc2Cl)CC1 | n | n | x | n | 17 | u
Cc1ccccc1-c1noc(-c2ccc(NC3CCCC3)c([N+](=O)[O-])c2)n1 | x | n | n | n | x | n
O=C(CN1CCc2ccccc2C1)Nc1ccccc1Cl | n | x | x | x | n | x
CC1(C)CC(=O)c2cnc(N3CCc4ccccc4C3)nc2C1 | 89.3 | u | n | n | 24.0 | n
Cc1ccc(N/N=C2/CCCNC2=O)cc1 | n | n | x | n | n | n
Cc1ccccc1-n1nc2c(c1NC(=O)C1CCCC1)CS(=O)(=O)C2 | n | x | x | x | n | x
Brc1ccc2nc(CSc3ncn[nH]3)cn2c1 | 84 | n | n | n | 16 | n
Cc1nn(-c2nc3ccccc3[nH]2)c(N)c1-c1ccccc1 | 66.9 | u | u | u | 41.9 | u
COc1ccc(NCc2ccc([N+](=O)[O-])s2)c(OC)c1 | 34 | n | n | n | 25 | n
Cn1/c(=N/NC(=O)c2ccccc2Br)sc2ccccc21 | 87 | u | n | u | 36 | n
Cc1ccc(OCc2ccc(C(=O)O)o2)cc1C | 69 | x | x | x | 71 | x
Cn1c(CCNC(=O)c2cc(COc3ccc(F)c(F)c3)on2)nc2ccccc21 | 73 | n | n | n | n | n
CSc1nc(C)cc(Oc2ccc(=O)[nH]n2)n1 | n | n | n | n | n | n
O=C(NCCOc1ccccc1)C1CCC(=O)N(CCCN2CCCC2=O)C1 (stereo unspecified) | n | n | n | n | n | n
SMILES | Shiga toxin inh | LASV entry inh | VACV mCherry inh | MARV entry inh | Cycloheximide cs | Vaccinia Venus
CC(=O)c1c(C)[nH]c2ccc(OCC(O)CNCCc3ccccc3)cc12 (stereo unspecified) | x | x | n | x | x | n
Cn1cc(Cl)c(C(=O)Nc2nc3ccc(Cl)cc3s2)n1 | 70.6 | u | n | n | 57.1 | n
COc1cc(SC)ccc1C(=O)OCC(=O)N1CC(=O)Nc2ccccc21 | x | n | n | n | x | n
CSc1ccc(C(=O)C2CCCN(Cc3cccc4nccnc34)C2)cc1 (stereo unspecified) | n | n | u | u | n | n
COc1ccc(Cl)cc1NC(=O)c1cc(-c2cc(C)ccc2O)n[nH]1 | n | n | u | n | n | n
COc1ccc(-c2cn3nc(N4CCC(C(=O)Nc5cccc(Cl)c5)CC4)sc3n2)cc1 | x | n | n | x | x | n
CCOC(=O)c1nc(NCc2ccccc2)sc1C | 89.1 | x | n | n | 62.6 | n
Cc1ccc(NC(=O)CSc2nnc(-c3cc4occc4n3C)n2-c2ccccc2C)cc1F | x | n | n | x | x | n
O=C(c1ccccc1)c1ccc(COC(=O)c2cnccn2)cc1 | n | n | n | u | n | n
c1ccc(COc2ccc(CNCc3cccs3)cc2)cc1 | 56.1 | n | x | u | 25.3 | x
COC(=O)c1ccccc1NC(=O)CSc1nnc(-c2ccc(C)cc2)o1 | 54.7 | x | x | x | 32.8 | x
COc1cccc(C(c2c(NC(=O)c3ccccc3)sc(C)c2C)N2CCN(C)CC2)c1 (stereo unspecified) | n | u | n | 20µM | n | n
C/C(CCN1CCCCc2nc(C)c(C)cc21)=N\OC[C@@H](O)[C@@H]1O[C@@H]2OC(C)(C)O[C@@H]2[C@H]1O | x | x | x | n | x | x
Cc1nc(NC(=O)c2ccc3c(c2)OCO3)ccc1Br | 55 | n | n | n | 46 | n

High-throughput results: PubChem BioAssay, National Center for Advancing Translational Sciences (NCATS)
